The values that follow come from PubChem BioAssay (NCATS).

SMILES strings stand for the structures. Records with an inconclusive call do not appear. Active and inactive are the calls of the source. Calls come from the whole dose curve. Numbered stars: 1 amine (or outer) side, 2 acyl side, 3 side chain; on linkers, the order of the positions; unused ones are H or OH. Bridge positions count the residues as written; N and C are the ends. Square brackets hold non-standard residues; d marks the D form. Peptide text beside a SMILES is read from it. I, II: the chains in the order shown. Actinocin(9to1) = Cc1c2oc3c(C)ccc(C(=O)[*:1])c3nc-2c(C(=O)[*:2])c(N)c1=O; NMeV = CN[C@H](C(=O)O)C(C)C; Sar = CNCC(=O)O

The nature of one experiment: Confirmatory qHTS to identify inhibitors of SARS-CoV-2 cell entry (AID 1645844). Note: potency is the fitted concentration of half-maximal effect; nearly all actives have a fitted effect of over 45% in size. The following applies: SARS-CoV-2 pseudotyped particle cell entry, luciferase; series mostly up to 57.2 µM; activity, negative = inhibition: at the top concentration. The procedure, abridged: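 Using stable human ACE2 Expi293F cells, compounds preincubated 1 hr before spike pseudoparticle infection; luciferase signal after 48 hr at 37C, 5% CO2, normalised to spike PP and no-fusion-protein PP wells.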
Background: qHTS replaces the single test concentration by a dilution series.
On to `COc1cccc2c1C(=O)c1c(O)c3c(c(O)c1C2=O)C[C@@](O)(C(=O)CO)C[C@@H]3O[C@H]1C[C@H](N)[C@H](O)[C@H](C)O1`, for which the Potency is 0.192 µM (active). On the same count and under the same terms, as for `COc1c(C)c2c(c(O)c1C/C=C(\C)CCC(=O)OCCN1CCOCC1)C(=O)OC2`, the figure is 0.0764 µM (active); as for `CC(=O)Oc1ccccc1C(=O)Nc1ncc([N+](=O)[O-])s1`, 3.83 µM (active).

Consider `O=C(O)c1ccc(-n2nc(-c3ccccc3O)nc2-c2ccccc2O)cc1`, for which the Potency is 30.4 µM (active). Same read-out and setting: as for `CC(CN1c2ccccc2Sc2ccccc21)N(C)C` (centres undefined), the figure is 13.6 µM (active); as for `O=C1CCc2ccc(OCCCCN3CCN(c4cccc(Cl)c4Cl)CC3)cc2N1`, 19.2 µM (active); as for `CC[C@]1(O)C[C@H]2CN(CCc3c([nH]c4ccccc34)[C@@](C(=O)OC)(c3cc4c(cc3OC)N(C=O)[C@H]3[C@@](O)(C(=O)OC)[C@H](OC(C)=O)[C@]5(CC)C=CCN6CC[C@]43[C@@H]65)C2)C1`, 0.0383 µM (active).

For `CC(CN(C)C)CN1c2ccccc2CCc2ccccc21` (centres undefined), the Potency is 7.64 µM (active). Regarding `Clc1ccc(COC(Cn2ccnc2)c2ccc(Cl)cc2Cl)cc1` (centres undefined), the Potency was 9.61 µM (active). Still for that read-out and setting: as for `CN(C)C(=O)C(CCN1CCC(O)(c2ccc(Cl)cc2)CC1)(c1ccccc1)c1ccccc1`, the figure is 21.5 µM (active); as for `Nc1ncn([C@@H]2O[C@H](CO)[C@@H](O)[C@H]2O)c(=O)n1`, 17.1 µM (active). On the same count and under the same terms, as for `CC(C)(C)C(=O)OCOP(=O)(COCCn1cnc2c(N)ncnc21)OCOC(=O)C(C)(C)C`, the figure is 0.0086 µM (active); as for `CN1CCC(=C2c3ccccc3C=Cc3ccccc32)CC1`, 8.57 µM (active). The same measure, in the same setting: as for `CNCCC(Oc1ccc(C(F)(F)F)cc1)c1ccccc1` (centres undefined), the figure is 6.81 µM (active); as for `C=C(CC)C(=O)c1ccc(OCC(=O)O)c(Cl)c1Cl`, 8.57 µM (active). Regarding `CCCCNc1ccc(C(=O)OCCOCCOCCOCCOCCOCCOCCOCCOCCOC)cc1`, the Potency was 15.2 µM (active). Consider `CN(C)CCCN1c2ccccc2Sc2ccc(Cl)cc21`, for which the Potency is 12.1 µM (active). On the same count and under the same terms, as for `Cc1cn([C@H]2C[C@H](N=[N+]=[N-])[C@@H](CO)O2)c(=O)[nH]c1=O`, the figure is 0.541 µM (active); as for `O=C1C(=O)c2ccccc2C(O)=C1C1CCC(c2ccc(Cl)cc2)CC1` (centres undefined), 12.1 µM (active).

On to `CC/C(=C(\c1ccccc1)c1ccc(OCCN(C)C)cc1)c1ccccc1`, for which the Potency was 27.8 µM (active).

For `Cc1c2oc3c(C)ccc(C(=O)N[C@@H]4C(=O)N[C@H](C(C)C)C(=O)N5CCC[C@H]5C(=O)N(C)CC(=O)N(C)[C@@H](C(C)C)C(=O)O[C@@H]4C)c3nc-2c(C(=O)N[C@@H]2C(=O)N[C@H](C(C)C)C(=O)N3CCC[C@H]3C(=O)N(C)CC(=O)N(C)[C@@H](C(C)C)C(=O)O[C@@H]2C)c(N)c1=O` (I: T[dV]P[Sar][NMeV] / II: T[dV]P[Sar][NMeV]; ester I:1-I:C, II:1-II:C; linker I:N-II:N via Actinocin(9to1)), the Potency is 0.0764 µM (active). On to `CC[C@]1(O)C[C@@H]2CN(CCc3c([nH]c4ccccc34)[C@@](C(=O)OC)(c3cc4c(cc3OC)N(C)[C@H]3[C@@](O)(C(=O)OC)[C@H](OC(C)=O)[C@]5(CC)C=CCN6CC[C@]43[C@@H]65)C2)C1`, for which the Potency is 0.0764 µM (active). Still for that read-out and setting: as for `CC(=O)[C@]1(O)Cc2c(O)c3c(c(O)c2[C@@H](O[C@H]2C[C@H](N)[C@H](O)[C@H](C)O2)C1)C(=O)c1ccccc1C3=O`, the figure is 0.0764 µM (active).

A short description of the next experiment: Cytotoxicity counterscreen for inhibitors of SARS-CoV-2 cell entry (AID 1645845). For activity change, negative = cytotoxicity: % is set by controls: 0 for no effect and ±100 for the full control effect. Note: nearly all actives have a fitted effect of over 50% in size. As to conditions: cell viability (SARS-CoV-2 entry assay cells); series mostly up to 57.1 µM; activity change, negative = cytotoxicity: at the top concentration. The procedure, abridged:
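After a 15 min room-temperature ATPLite 1step step, luminescence reflected ATP remaining in HEK293-ACE2 cells exposed to compound for 1 h plus 48 h at 37 C, with percent activity set by cell and no-cell controls.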
On the technique in general: Counterscreens check selectivity or assay interference.
Turning to `Oc1ccc(Cl)cc1Cc1ccccc1`, the “activity change, negative = cytotoxicity” value was -15.9% (inactive). Turning to `COc1cccc2c1C(=O)c1c(O)c3c(c(O)c1C2=O)C[C@@](O)(C(=O)CO)C[C@@H]3O[C@H]1C[C@H](N)[C@H](O)[C@H](C)O1`, the “activity change, negative = cytotoxicity” value is -41.7% (inactive).

For `COc1c(C)c2c(c(O)c1C/C=C(\C)CCC(=O)OCCN1CCOCC1)C(=O)OC2`, the Potency entry was “inactive”. Turning to `CC(=O)Oc1ccccc1C(=O)Nc1ncc([N+](=O)[O-])s1`, the molecule was classed as inactive.

Regarding `CC(CN1c2ccccc2Sc2ccccc21)N(C)C` (centres undefined), the molecule was called inactive. With `CC[C@]1(O)C[C@H]2CN(CCc3c([nH]c4ccccc34)[C@@](C(=O)OC)(c3cc4c(cc3OC)N(C=O)[C@H]3[C@@](O)(C(=O)OC)[C@H](OC(C)=O)[C@]5(CC)C=CCN6CC[C@]43[C@@H]65)C2)C1`, the “activity change, negative = cytotoxicity” value was -41.8% (inactive). With `CC(CN(C)C)CN1c2ccccc2CCc2ccccc21` (centres undefined), the result was inactive.

In the case of `CN(C)C(=O)C(CCN1CCC(O)(c2ccc(Cl)cc2)CC1)(c1ccccc1)c1ccccc1`, the “activity change, negative = cytotoxicity” value was -25.1% (inactive). For the molecule `CC(C)(C)C(=O)OCOP(=O)(COCCn1cnc2c(N)ncnc21)OCOC(=O)C(C)(C)C`, the Potency result was “inactive”. For the molecule `CN1CCC(=C2c3ccccc3C=Cc3ccccc32)CC1`, the Potency entry is “inactive”. In the case of `C=C(CC)C(=O)c1ccc(OCC(=O)O)c(Cl)c1Cl`, the “activity change, negative = cytotoxicity” value is -5.29% (inactive). `CN(C)CCCN1c2ccccc2Sc2ccc(Cl)cc21`: the “activity change, negative = cytotoxicity” value was -13.6% (inactive). The same measure, in the same setting: as for `Cc1cn([C@H]2C[C@H](N=[N+]=[N-])[C@@H](CO)O2)c(=O)[nH]c1=O`, the figure is -11.1% (inactive). The same measure, in the same setting: as for `Cc1c2oc3c(C)ccc(C(=O)N[C@@H]4C(=O)N[C@H](C(C)C)C(=O)N5CCC[C@H]5C(=O)N(C)CC(=O)N(C)[C@@H](C(C)C)C(=O)O[C@@H]4C)c3nc-2c(C(=O)N[C@@H]2C(=O)N[C@H](C(C)C)C(=O)N3CCC[C@H]3C(=O)N(C)CC(=O)N(C)[C@@H](C(C)C)C(=O)O[C@@H]2C)c(N)c1=O` (I: T[dV]P[Sar][NMeV] / II: T[dV]P[Sar][NMeV]; ester I:1-I:C, II:1-II:C; linker I:N-II:N via Actinocin(9to1)), the figure is -19.7% (inactive). Consider `C=C1C[C@@H]2[C@H](CC[C@]3(C)C(=O)CC[C@@H]23)[C@@]2(C)C=CC(=O)C=C12`, for which the Potency result was “inactive”. Regarding `CNC(=O)c1ccc(N2C(=S)N(c3ccc(C#N)c(C(F)(F)F)c3)C(=O)C23CCC3)cc1F`, the “activity change, negative = cytotoxicity” value was -17% (inactive). With `CC[C@]1(O)C[C@@H]2CN(CCc3c([nH]c4ccccc34)[C@@](C(=O)OC)(c3cc4c(cc3OC)N(C)[C@H]3[C@@](O)(C(=O)OC)[C@H](OC(C)=O)[C@]5(CC)C=CCN6CC[C@]43[C@@H]65)C2)C1`, the “activity change, negative = cytotoxicity” value is -22.4% (inactive).

For `CC(CCc1ccccc1)NC(C)C(O)c1ccc(O)cc1` (centres undefined), the “activity change, negative = cytotoxicity” value is 0.903% (inactive). As for `Cc1sc2c(c1C)C(c1ccc(Cl)cc1)=N[C@@H](CC(=O)OC(C)(C)C)c1nnc(C)n1-2`, the “activity change, negative = cytotoxicity” value is -8.52% (inactive). On to `Cn1cc(C2=C(c3cn(C4CCN(Cc5ccccn5)CC4)c4ccccc34)C(=O)NC2=O)c2ccccc21`, for which the Potency entry was “inactive”. With `CC(=O)[C@]1(O)Cc2c(O)c3c(c(O)c2[C@@H](O[C@H]2C[C@H](N)[C@H](O)[C@H](C)O2)C1)C(=O)c1ccccc1C3=O`, the “activity change, negative = cytotoxicity” value is -41.2% (inactive).
